Shown are actives, neighbours in structure and some others; about 2.4% of the full set was active somewhere.
D2 ag-1 – Beta-Arrestin HTS for Positive Allosteric Modulators of the Human D2 Dopamine Receptor: Agonists. AID 624465, 2012. actives 0.084% (n = 360,000). activation, % (concentration not given with the values). DiscoveRx PathHunter D2 beta-arrestin, luminescence, 90 min; 100% = 57 uM dopamine signal; in the data active = activation above about 40%; inconclusive = between about 15% and that limit
Target sequence (P14416 whole entry, looked up): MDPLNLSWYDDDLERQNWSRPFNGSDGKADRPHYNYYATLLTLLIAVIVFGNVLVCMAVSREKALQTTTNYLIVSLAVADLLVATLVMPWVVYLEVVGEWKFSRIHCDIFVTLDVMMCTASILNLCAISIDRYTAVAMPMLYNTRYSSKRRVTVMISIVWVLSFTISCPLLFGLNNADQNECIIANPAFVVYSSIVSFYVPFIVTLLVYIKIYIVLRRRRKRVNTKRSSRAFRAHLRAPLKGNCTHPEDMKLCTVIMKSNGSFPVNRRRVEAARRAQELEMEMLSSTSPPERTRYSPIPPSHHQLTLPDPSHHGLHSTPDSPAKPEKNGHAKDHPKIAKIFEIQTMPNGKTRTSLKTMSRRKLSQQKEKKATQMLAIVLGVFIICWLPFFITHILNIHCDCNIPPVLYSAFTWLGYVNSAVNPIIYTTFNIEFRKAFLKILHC
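DiscoveRx PathHunter D2 beta-arrestin cells (2,100/well) attached overnight, then compound-stimulated 90 min at 37 C in HBSS/10 mM HEPES/0.1% Tween-20 buffer; beta-galactosidase complementation read by luminescence after 1 h at ambient temperature. Dopamine 57 uM final (EC100) as control.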
D2 antag – HTS Assay for Allosteric Antagonists of the Human D2 Dopamine Receptor: Primary Screen for Antagonists; D(2) dopamine receptor (Homo sapiens), P14416; HEK293 TREx D2 cells, calcium flux, dopamine EC80; inhibition, % at 10 µM; actives 2% (n = 340,000); AID 485344, 2010; in the data active = inhibition above about 30%; inactive = below that, where a call was filed
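Calcium flux kinetic readout in an inducible HEK293 TREx D2 line plated overnight at 30 C. After 180 s compound exposure, an EC80 dopamine challenge follows with another 180 s kinetic read to detect antagonism.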
D2 PAM-1 – HTS Assay for Positive Allosteric Modulators of the Human D2 Dopamine Receptor: Primary Screen for Potentiators; D(2) dopamine receptor (Homo sapiens), P14416; HEK293 T-REx D2, calcium flux, EC20 dopamine potentiation; potentiation, % at 10 µM; actives 0.34% (n = 340,000); AID 485347, 2010;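 active = potentiation over 3 SD above the plate norm, cut at about 30% in these data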
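Tetracycline-induced Hek293 Trex D2 cells, force-coupled to calcium, loaded with no-wash calcium dye. Compound added with 180 s kinetic read for agonism, then EC20 dopamine and a further 180 s read for potentiation.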
D2 ag-2 – HTS Assay for Allosteric Agonists of the Human D2 Dopamine Receptor: Primary Screen for Agonists; D(2) dopamine receptor (Homo sapiens), P14416; HEK293 T-REx D2 cells, calcium flux agonist mode; activation, % at 2 µM; actives 0.53% (n = 340,000); AID 485358, 2010;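 active = activation over 3 SD above normal in the single-dose calcium agonist read, cut at about 30% in these data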
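Agonism scored from kinetic calcium signal (1 read/sec, 180 s) following compound pin transfer, after a 10 s baseline. Cells: HEK293 Trex line expressing inducible D2 receptor coupled to calcium, dye-loaded after overnight culture at 30 C.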
D2 PAM-2 – Beta-Arrestin HTS for Positive Allosteric Modulators of the Human D2 Dopamine Receptor: Potentiators; potentiation, % (test concentration not listed); actives 0.23% (n = 360,000); AID 624464, 2012; DiscoveRx D2 beta-arrestin cells, luminescence, 90 min; 100% = 57 uM dopamine signal; in the data active = potentiation above about 50%; inconclusive = mostly about 30% to 49%
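PathHunter beta-arrestin assay in DiscoveRx D2 cells. Compounds were added with an EC20 of dopamine (50 nM final) for 90 min at 37 deg C. Luminescence was read 1 h after detection reagent, with 57 uM dopamine as the EC100 control.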
Of the large screens only hits and unclear results are named; the others gave an inactive call.

CCc1cc(=O)oc2cc(C)cc(OCC(=O)NC(Cc3c[nH]c4ccc(O)cc34)C(=O)O)c12 (stereo not drawn)	D2 antag 48
Cc1csc(NC(=O)c2ccc3ccccc3n2)n1	none
CCCC[n+]1ccn(C2=C([O-])c3ccccc3C(=O)/C2=N\S(=O)(=O)c2ccc(Cl)cc2)c1	D2 antag 33.7
Cc1cc(-n2c(C)nc3ccccc3c2=O)ccc1NC(=O)c1ccc(C)c([N+](=O)[O-])c1	none (no result: D2 ag-1, D2 antag, D2 PAM-2)
CCCC(=O)Nc1ccc(Oc2ccc(NC(=O)CCC)cc2)cc1	D2 PAM-1 35.3
CCc1cccc(CN2CCC(CNC(=O)Nc3ccc(Cl)cc3)CC2)c1	D2 antag 35
O=C(Nc1ccnn1C1CCN(C/C=C/c2ccccc2)CC1)c1cccc(F)c1	none
O=C(Nc1ccccc1C(F)(F)F)N1CCC(N2CCCCC2)CC1	none
NNC(=O)/C(=C\c1cccs1)NC(=O)c1ccccc1	D2 antag 31
O=C(COC(=O)c1ccc2[nH]c3c(c2c1)CCCC3)Nc1ccccc1Cl	none
CN(C)c1ccc(/C=C/C(=O)c2ccc3c(c2)OCO3)cc1	D2 ag-2 68.4
Cc1ccc(OCCCCN(C)Cc2ccccc2)c(Br)c1	none
O=C(NC1CCN(S(=O)(=O)c2ccccc2C(F)(F)F)CC1)c1ccco1	D2 antag 30
Cc1ccccc1OCCSc1nc2ccc(NC(=O)c3cccc(F)c3)cc2s1	none (no result: D2 ag-1, D2 antag, D2 PAM-2)
Cc1c(C)n(-c2ccccc2)c2ncnc(NCCN(C)C)c12	D2 antag 39.7
CCCCCCN(C(=O)CCCCCN1C(=O)NC(c2ccc(-c3ccccc3)cc2)C(C(=O)OCc2ccccc2)=C1C)C(C(=O)NCCCC)C1CCCCC1 (stereo not drawn)	none (no result: D2 ag-1, D2 PAM-2)
CC(C)(C)C(=O)Nc1nc2nc(-c3ccccc3)cc(=O)n2[nH]1	none (no result: D2 ag-1, D2 antag, D2 ag-2, D2 PAM-2)
CCNc1ccc(Br)cc(C(=O)/C=C/c2c(Cl)cccc2Cl)c1=O	D2 PAM-1 48
O=C(CCCN1CCN(c2ccccc2)CC1)c1ccc(F)cc1	none (no result: D2 antag, D2 PAM-1, D2 ag-2)
Cc1ccc(S(=O)(=O)N2CCOCC2)cc1C(=O)OC1CCOC1=O (stereo not drawn)	D2 antag 41
COc1ccc(-c2c(C#N)c(SCC(=O)Nc3ccccc3C)nc(C)c2C(=O)Nc2ccccc2)cc1OC	none (no result: D2 ag-1, D2 antag, D2 PAM-2)
c1ccc(OCCCCN2CCCCC2)cc1	none
COc1ccc(-c2nc(CS(=O)CC(=O)NCc3ccco3)c(C)o2)cc1 (stereo not drawn)	none
O=C(CCc1ccc(S(=O)(=O)N2CCOCC2)cc1)N/N=C/c1ccc(O)c(O)c1O	D2 ag-1 inconclusive, D2 PAM-2 82
CCc1ccc(N(CC)C(=O)c2ccc3c(=O)n4c(nc3c2)CCCCC4)cc1	none (no result: D2 ag-1, D2 antag, D2 PAM-2)
COc1ccccc1OCCC(=O)OCC(=O)Nc1ccc(Br)cc1F	D2 antag 41.1
OC(COc1ccccc1F)CN1CCC(Cc2ccccc2)CC1 (stereo not drawn)	D2 antag 65
CCc1ccc(NC(=O)CC2C(=O)N(c3cccc(C)c3)C(=O)N2CCC(C)C)cc1 (stereo not drawn)	none (no result: D2 ag-1, D2 antag, D2 PAM-2)
COc1ccccc1N1CCN(Cc2cn[nH]c2-c2ccc(F)cc2)CC1	D2 antag 82
CC(C)CCNC(=O)c1ccc2c(c1)N(Cc1ccccc1F)C(=O)c1ccccc1S2=O (stereo not drawn)	none (no result: D2 ag-1, D2 antag, D2 PAM-2)
COc1ccc2cc3cc(C(=O)NCCN4CCN(c5ccccc5F)CC4)oc3nc2c1	D2 antag 38
NS(=O)(=O)c1cccc(NC(=O)COC(=O)C2(c3cccc(F)c3)CCCC2)c1	D2 antag 50.8
